Most compounds without a hit are left out; they make up all but 3.6% or so of the library.
Pf apPOL block: Pf-apPOL DNA polymerase inhibition; Recombinant Pf-apPOL, molecular beacon fluorescence, 1.5 h; inhibition, % at 10 µM; 210,000 compounds, 0.25% hits
mHTT-CaM PPI inh: disrupts binding of mutant huntingtin to calmodulin; AlphaScreen His-mHTT/GST-CaM binding, luminescence; 190,000 compounds, 3.6% hits; P42858; inhibition, % at 15 µM;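 also: 0% = both proteins with DMSO and 100% = one protein alone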
An asterisk follows results filed as active; · = not tested or not shown. Rule as the data show it: active = inhibition above about 50%; inactive = the rest.

SMILES | Pf apPOL block | mHTT-CaM PPI inh
COc1cccc(OC(=O)c2cc3cc(Br)ccc3oc2=O)c1 | -2.3 | -1.0
Cc1cc(C(=O)Nc2nnc(-c3csc(C)n3)o2)c(C)o1 | 8.8 | 77.6*
Cc1ccc(NC(=O)N2CCCC(CCC(=O)N3CCC(Cc4ccccc4)CC3)C2)cc1 (stereo not given) | -8.4 | 54.0*
Cc1cccc(OCc2nc(C(=O)NC3CC3)cs2)c1C | -3.5 | 5.4
COc1ncc(-c2ccc(N3C(c4ccsc4)=Cc4ccc(F)cc4C3CC(=O)c3ccco3)cc2)cn1 (stereo not given) | -6.2 | 15.1
CCNC(=O)C1=CCN(C(=O)c2ccc(F)cc2)CC1 | -3.2 | -2.5
Cc1c(C)n(CC(O)CNC(C)c2ccccc2)c2ccccc12 (stereo not given) | -4.5 | 30.6
COc1ccccc1C(=O)Nc1cnc(N2CCCC2)nc1 | -1.9 | -2.8
CCNC(=O)C1Cc2ccc(OC)cc2N2CCN(c3ccc(OC)cc3)CC12 (stereo not given) | -3.3 | 16.6
CCn1cc2c3c(cccc31)CN(C(=O)c1ccc(F)cc1)CC2 | -6.4 | 29.6
CCOc1ccccc1N1CCN(c2nccn3cncc23)CC1 | -14.9 | 53.5*
Oc1c(C=NCc2ccc(F)cc2)[nH]c2ccc(Br)c(Cl)c12 | 5.1 | 55.0*
O=[N+]([O-])c1cc2cccnc2c2ncccc12 | · | 100.1*
Cn1c(C(=O)NCCN2CCCCC2)cc2c1CCN(Cc1cccc(F)c1)C2 | 4.0 | 48.8
CC(=O)Nc1c2c(nn1-c1ccc(C)cc1C)CS(=O)(=O)C2 | -2.2 | 0.0
Cc1nc(-c2ccccc2)nc2c1CCC(=O)N2Cc1cccs1 | -4.1 | -7.3
O=C(Nc1ccc(Br)cc1)C1CCC(CNS(=O)(=O)c2cccs2)CC1 (stereo not given) | -3.1 | 8.0
Cc1ccc(/C=c2\sc3n(c2=O)C(N)=C(C#N)C(c2ccc(C)o2)C=3C#N)o1 (stereo not given) | 6.8 | 59.0*
O=C(c1csc2ccccc12)N1CCN(Cc2ccc3c(c2)OCO3)CC1 | -3.8 | 17.0
COc1ccc2c(c1)=CC(=Cc1[nH]c(SC(C)=O)nc1O)C(=O)N=2 | -3.9 | 100.0*
COc1ccc(-c2ccc(C=C3C(=O)OC(c4ccccc4)OC3=O)o2)c([N+](=O)[O-])c1 (stereo not given) | -3.1 | 3.0
COc1ccc(Cl)cc1NS(=O)(=O)Cc1ccccc1 | -4.2 | -3.7
CC(C)(C)C(=O)C=C1Nc2ccccc2SC1(O)CC(=O)C(C)(C)C (stereo not given) | · | 51.1*
O=C(NCCn1cc(SCc2ccc([N+](=O)[O-])cc2)c2ccccc21)c1ccccc1F | 1.2 | 36.0
O=C(O)C1CC=CCC1c1ccc(Cl)cc1Cl (stereo not given) | -1.0 | ·
SMILES | Pf apPOL block | mHTT-CaM PPI inh
OCCN1CCN(C(c2cccs2)c2ccc3cccnc3c2O)CC1 (stereo not given) | 95.5* | 99.9*
Cc1ccc2n1CCN(C(=O)Nc1ccccc1C(F)(F)F)C2C(C)C (stereo not given) | -0.8 | -1.0
COc1cc(OC)c(C=Nc2ccccc2)cc1Br | -2.2 | 4.0
O=C(CN1C(=O)/C(=C/c2ccc(C(F)(F)F)cc2)Sc2ccccc21)N1CCCC1 | 4.2 | 14.0
NC(N)=NS(=O)(=O)c1ccc(Nc2c([N+](=O)[O-])c3nonc3c3nonc23)cc1 | -5.1 | 1.0
O=C1Nc2ccccc2C12Oc1ccccc1C1CC(c3ccccc3)=NN12 (stereo not given) | -6.5 | 100.0*
Cc1ccccc1-n1nc2c(c1NC(=O)c1ccc(Cl)c([N+](=O)[O-])c1)CSC2 | -5.5 | 56.0*
CCCC1c2ccc(C)n2CCN1C(=O)Nc1ccc(F)c(Cl)c1 (stereo not given) | 1.5 | 89.7*
COc1ccc(C2CC(c3ccccc3)=NN2C(=O)CN2CCOCC2)cc1 (stereo not given) | -6.4 | 26.6
O=C(Nc1ccc(F)cc1)C1CC(=O)N(CCc2c[nH]c3ccc(F)cc23)C1 (stereo not given) | -0.1 | -1.3
Cc1ccc(-n2nc(C)c3c2OC(N)=C(C#N)C3c2c(F)cccc2Cl)cc1 (stereo not given) | -0.5 | 10.2
Cc1nc(-c2cccnc2)nc2c1CCC(=O)N2CCN1CCCC1 | 57.9* | 22.7
CCc1cc(-c2[nH]ncc2Oc2ccc(Cl)cc2)c(O)cc1O | -0.3 | 100.3*
Cc1cc(N=Cc2cccc([N+](=O)[O-])c2O)ccc1NC(=O)c1ccccc1 | -2.2 | 6.0
Cc1ccnc(NC(c2ccccn2)c2ccc3cccnc3c2O)c1 (stereo not given) | -4.5 | 100.0*
COc1ccc(NC(=O)C2CC(=O)OC23CCCCC3)c(OC)c1 (stereo not given) | -2.6 | -2.0
CC(C)(C)[C@@H]1CCCC[C@H]1N | · | -6.8
COc1ccccc1N(CC(O)COc1ccc(C)cc1)S(=O)(=O)c1ccccc1 (stereo not given) | -0.3 | 52.3*
OC(C#CC1CC1)c1ccco1 (stereo not given) | -7.8 | 100.2*
c1ccc2c(c1)CCN(c1ccc(-c3noc(CN4CCSCC4)n3)cn1)C2 | 6.3 | 4.2
Cc1nc(Nc2ccc(F)cn2)sc1C(=O)N1CCN(c2ccccc2)CC1 | -9.8 | 67.5*
COc1cccc2cc(C(=O)Nc3ccc(C)cc3C)c(=O)oc12 | -5.1 | 1.0
COC(=O)c1ccccc1NC(=O)c1ccc(=O)[nH]n1 | -6.0 | 1.7
O=C(CSCc1ccccc1)Nc1nnc(-c2ccsc2)o1 | -18.7 | 42.5
COc1cccc2ccc(/C=C/c3cccc([N+](=O)[O-])c3)nc12 | -8.5 | 11.6
SMILES | Pf apPOL block | mHTT-CaM PPI inh
CN1C2=NCCN2C(=O)c2cc(Cl)ccc21 | -5.4 | ·
O=C(/C=C/c1ccco1)Nc1ccc(NC(=O)c2ccco2)cc1 | -5.5 | 30.3
Cc1ccnc(NC(=O)Nc2ccc(F)cc2)c1 | -8.5 | -0.9
Cc1nnc(NC(=O)CSc2nc3c(c(=O)n2-c2ccc([N+](=O)[O-])cc2)SCC3)s1 | 2.2 | 3.0
COc1ccc(N2CCC(CNS(=O)(=O)c3cccc(Cl)c3)C2)cc1 (stereo not given) | 2.4 | 84.2*
O=S(=O)(Cc1ccccc1)Nc1cccnc1 | 3.5 | -1.9
CCn1c(=N)c(C(=O)NCCN2CCOCC2)cc2c(=O)n3cccc(C)c3nc21 | -2.5 | 9.0
COc1ccc(C2CC(c3ccccc3Cl)Nc3nc(N)nn32)cc1OC (stereo not given) | -5.6 | 25.5
COc1cccc(CN2CCc3c(cc(C(=O)Nc4cc(C)ccc4OC)n3C)C2)c1 | -5.4 | 85.8*
O=C1Nc2ccc(Br)cc2/C1=C/c1ccc([N+](=O)[O-])o1 | -7.1 | 71.0*
COc1ccc(NC(=O)N2CCCC2c2cc(C(C)C)on2)c(OC)c1 (stereo not given) | -3.0 | -3.1
COc1cccc(C(CC(=O)N2CCCC2)c2c[nH]c3ccccc23)c1 (stereo not given) | -3.7 | 13.5
C=CCn1c(C(=O)NC2CC2)cc2sc(Br)cc21 | -5.0 | -0.9
Cc1cccc(-c2nc(C3CC(=O)N(Cc4ccccc4)C3)no2)c1 (stereo not given) | -11.2 | 47.6
CCN1CCc2[nH]c3ccc(NC(=O)c4ccc(F)c(F)c4)cc3c2C1 | 1.9 | 14.0
CN1CCN(C(CNS(=O)(=O)c2ccccc2[N+](=O)[O-])c2ccc(N(C)C)cc2)CC1 (stereo not given) | -1.7 | 10.7
Cc1nc(C(=O)NCCC2CCN(C(C)C)CC2)c(C)n1C1CCN(C)CC1 | 2.5 | 2.9
Cc1cc2ccccc2n1CCNC(=O)C(C)(C)Oc1ccc(Cl)cc1 | -1.6 | 60.0*
COc1cc(C2CC(=O)Nc3n[nH]c(-c4ccccc4)c32)ccc1O (stereo not given) | 0.9 | 53.6*
COc1ccccc1N=Cc1[nH]c2ccc(Br)c(Cl)c2c1O | -2.8 | 3.0
